Rows were chosen to be rich in hits. Some 0.36% of all compounds tested hit in one or more screens of this group.
TexasRed fluor: Total Fluorescence Counterscreen for Inhibitors of the Interaction of Thyroid Hormone Receptor and Steroid Receptor Coregulator 2; TRb/SRC2 Texas Red total fluorescence interference; Potency, µM (doses to about 106 µM), for the others: at the top dose fluorescence change, negative = quenching; 280,000 compounds, 0.29% hits; AID 1479, 2009; active = well fitted curve in either direction with a large enough effect; inconclusive = small, poorly fitted or top-dose-only effect; note: potency is the fitted concentration of half-maximal effect; % is set by controls: 0 for no effect and ±100 for the full control effect
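Flags fluorescent or light-absorbing compounds by total fluorescence, S + 2P, at 555 nm excitation and 632 nm emission. Mixture: 20 nM Texas Red SRC2 peptide, 0.6 uM human TRb LBD, 1 uM T3, 5% DMSO; compound exposure 5 h at ambient temperature.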
TRb SRC2 PPI: qHTS for Inhibitors of the Interaction of Thyroid Hormone Receptor and Steroid Receptor Coregulator 2 | Thyroid hormone receptor beta (Homo sapiens), P10828 | TRbeta-SRC2 peptide binding, fluorescence polarization; receptor liganded with 1 µM T3 | Potency, µM (series often up to 106 µM), for the others: top-dose activity change, negative = inhibition, most hits filed as inhibitors | 280,000 compounds, 0.065% hits; active = well fitted inhibition curve with a large enough effect; inconclusive = small, poorly fitted or top-dose-only effect, or effect the other way;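 note: potency is the fitted concentration of half-maximal effect; plate controls were bound peptide for no effect and peptide without receptor for full effect; nearly all actives have a fitted effect of over 50% in size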
Target sequence (P10828 whole entry, looked up): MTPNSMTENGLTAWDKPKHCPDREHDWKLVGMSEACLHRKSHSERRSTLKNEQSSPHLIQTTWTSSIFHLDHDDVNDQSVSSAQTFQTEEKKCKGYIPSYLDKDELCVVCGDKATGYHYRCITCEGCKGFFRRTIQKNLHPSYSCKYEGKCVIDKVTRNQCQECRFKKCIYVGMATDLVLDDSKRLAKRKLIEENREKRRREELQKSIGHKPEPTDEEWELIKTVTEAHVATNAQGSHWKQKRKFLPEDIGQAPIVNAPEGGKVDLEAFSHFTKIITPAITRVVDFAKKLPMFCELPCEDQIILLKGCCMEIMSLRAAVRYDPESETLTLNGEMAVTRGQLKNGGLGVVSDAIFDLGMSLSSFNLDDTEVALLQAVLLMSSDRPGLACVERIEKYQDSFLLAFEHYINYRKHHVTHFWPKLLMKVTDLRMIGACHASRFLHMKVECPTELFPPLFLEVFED
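Fluorescence polarization of 20 nM Texas Red SRC2 peptide with 0.6 uM human TRb ligand-binding domain, in Tris buffer with 1uM T3 and 5% DMSO. Incubated 5 hr ambient; normalized to unbound and bound controls.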
Menin MLL FP FL: qHTS Assay for Inhibitors Targeting the Menin-MLL Interaction in MLL Related Leukemias: Competition With Fluorescein Labeled MLL-derived Peptide | 290,000 tested, under 10 active | FP activity change, % at 61.4 µM | Fluorescence polarization, fluorescein-MLL peptide displacement from menin | AID 1766, 2009; active = well fitted curve in the direction sought with a large enough effect in the polarisation, not every such curve was filed as active; inconclusive = small, poorly fitted or top-dose-only effect, or effect the other way, or a change in a side signal; inactive = no such curve, though single readings can be large or run the other way; the % refers to the polarisation; note: % of control where 0% means no effect
Menin MLL FP TR: qHTS Assay for Inhibitors Targeting the Menin-MLL Interaction in MLL Related Leukemias: Competition With Texas Red Labeled MLL-derived Mutant Peptide; Menin + Texas Red MLL mutant peptide, fluorescence polarization; Potency, µM (titrated, usually from 61.6 µM), for the others: at the highest dose FP activity change, negative = inhibition, hits mostly inhibitors; 270,000 compounds, 0.23% hits; AID 1768, 2009; active = well fitted inhibition curve with a large enough effect in the polarisation, with a control signal flat, not every such curve was filed as active; inconclusive = small, poorly fitted or top-dose-only effect, or effect the other way, or a change in a side signal; inactive = no such curve, though single readings can be large or run the other way; the % refers to the polarisation; note: potency is the fitted concentration of half-maximal effect; % of control where 0% means no effect
MLL CXXC-DNA inh: qHTS Fluorescence Polarization Assay for Inhibitors of MLL CXXC domain - DNA interaction. MLL-CXXC / FITC-HOXA9 DNA fluorescence polarization. Potency, µM (highest dose often 115 µM), for inactives: at the highest dose activity change, negative = inhibition, most hits filed as inhibitors. 290,000 compounds, 0.037% hits. AID 2662, 2010; active = well fitted inhibition curve with a large enough effect in the polarisation, with a control signal flat, not every such curve was filed as active; inconclusive = small, poorly fitted or top-dose-only effect, or effect the other way, or a change in a side signal; inactive = no such curve, though single readings can be large or run the other way; the % refers to the polarisation; note: potency is the fitted concentration of half-maximal effect
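Purified MLL-CXXC (added from a 7 uM solution) was preincubated 5 min at ambient with pinned compounds in 50 mM Tris-HCl pH 7.5, 50 mM NaCl, 1 mM DTT, 0.05% BSA. Fluorescein-labeled HOX-A9 DNA (50 nM solution) followed, 30 min, then polarization read.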
* = called active by the depositor; ? = inconclusive; / = no result given; [ ] = another dose, or the depositor's remark.

SMILES	TexasRed fluor	TRb SRC2 PPI	Menin MLL FP FL	Menin MLL FP TR	MLL CXXC-DNA inh
COc1ccc(C(=O)C2C3C4COC(O4)C(=O)C3C3C=Cc4ccccc4N32)c(OC)c1 (configuration not stated)	22µM*[fluorescent]	7.1µM*	?	?	/
CCCS(=O)(=O)N1CC(=O)N(c2cc(C)ccc2C)C(C)(C(=O)NC2CCCCCC2)C1 (configuration not stated)	25µM*[quencher]	-10%	/	/	/
CCc1cccc(C)c1Nc1c(-c2ccc(N3CCOCC3)cc2)nc2ncccn12	-3%	4%	/	/	/
Cc1[nH][nH]c(=O)c1C(c1ccc(-c2ccc(Cl)c(Cl)c2)o1)c1c(C)[nH][nH]c1=O	-3%	14µM*	1	?	-12%
COC(=O)C1CCC(C(=O)OC)CC1 (configuration not stated)	3%[201 µM]	2%[201 µM]	/	/	/
Cc1ccc(NC(=O)c2oc3ccccc3c2NC(=O)C2CCCCC2)cc1	2%	0%	/	/	/
S=C(S)NCCNC(=S)S	?	-4%[201 µM]	/	/	/
CC(=O)c1ccc(N2CCN(C(=O)Nc3ccc(F)cc3)CC2)cc1	1%	-1%	-1	-25%	-6%
O=C(Cc1ccc(Cl)cc1)Nc1ccc(NC(=O)c2ccccc2)cc1	1%	1%	-1	10µM*	4%
CCO[Si](CCC#N)(OCC)OCC	-2%[201 µM]	3%[201 µM]	/	/	/
CC[N+]1=C(C)C(C)(C)c2cc(C)ccc21	40µM*[fluorescent]	?	?	?	-1%
O=C(Nc1ccccc1)c1cc(Cl)ccc1O	-3%[201 µM]	3%[201 µM]	/	/	/
CCN(CC)C(=O)COC(=O)c1cc(-c2ccco2)nc2ccccc12	35µM*[quencher]	1%	0	18%	-17%
COc1cc(CN(C(=S)NCC(=O)NC2CC2)C2CCCC2)cc(OC)c1OC	0.089µM*[quencher]	?	-1	-25%	24%
CC(=O)Nc1ccc(S(=O)(=O)NCc2ccc3c(c2)cc(C)n3C)cc1	?	-27%	?	?	15%
Cc1ccc(S(=O)(=O)NCCn2c(C)cc3ccccc32)cc1	1%	-1%	-24	28µM*	-6%
Cc1cc(Br)cc(C)c1OCC(=O)Nc1ccc(S(=O)(=O)Nc2ncccn2)cc1	-8%	-2%	/	/	/
O=C(Nc1nc(-c2ccccc2)cs1)C1c2ccccc2Oc2ccccc21	-3%	-6%	3	18µM*	11%
CCOc1ccc(S(=O)(=O)Nc2cccc(-c3ccc(N4CCCC4)nn3)c2)cc1	20µM*[quencher]	-7%	/	/	/
C=CCN1C=C/C(=C\C=C(C#N)C#N)c2ccccc21	-1%	-7%	?	?	40%
COc1cc2nc(SCc3ccc(Cl)cc3Cl)n(Cc3cccs3)c(=N)c2cc1OC	-1%	-8%	1	40µM*	21%
O=C(NCc1ccc(Cl)cc1)c1cc(-c2cccs2)on1	-1%	-4%	5	28µM*	6%
CCOc1cccc(CNc2ccc(O)cc2)c1OCc1ccc(Cl)cc1Cl	4%	25µM*	3	?	3%
Cc1ccc(NC(=O)CSCn2nnc3c(=O)[nH]c(Cc4ccc(F)cc4)nc32)c(C)c1	0.32µM*[quencher]	-8%	/	/	/
Cc1ccc(N(C)C(=O)C2CCCN(c3ncnc4c3nc3n4CCCCC3)C2)cc1C (configuration not stated)	20µM*[quencher]	-5%	/	/	/
CCC(=O)N1CCc2cc(Br)cc(S(=O)(=O)N3CCCC(C(=O)N(C)c4ccc(Br)cc4)C3)c21 (configuration not stated)	178µM*[quencher]	-4%	/	/	/
Cn1c(=O)[nH]c(=O)n(C2CCC(O)CC2)c1=O (configuration not stated)	-5%[201 µM]	0%[201 µM]	/	/	/
Cc1ccc(C(=O)NCCn2c(C)cc3ccccc32)cc1C	-2%	-3%	/	/	/
CCOc1cc(C(=O)Nc2ccc(NC(=O)c3cc4ccccc4o3)c(OC)c2)cc(OCC)c1OCC	35µM*[quencher]	-15%	/	/	/

Bioassay records (PubChem)
